Test results published in PubChem BioAssay AID588458 (Sanford-Burnham Center for Chemical Genomics, 2011).
Hit rate of the full screen: of about 360,000 compounds, about 3,000 (0.83%) were called active. This is one part of a sample in which actives are shown more often than they occur. No stated cut-off is given here; in the data, active means inhibition above about 50%; inactive means the rest.

Target: DNA (cytosine-5)-methyltransferase 1 (Homo sapiens) (UniProt P26358)
Assay: human DNMT1 methyltransferase inhibitors, primary screen, biochemical, molecular beacon, fluorescence, HinP1I cleavage, uHTS (AID 588458)
Settings: at 10 µM, active compounds read high

DNA (cytosine-5)-methyltransferase 1 (Homo sapiens), sequence (P26358 504-1616 limits assumed): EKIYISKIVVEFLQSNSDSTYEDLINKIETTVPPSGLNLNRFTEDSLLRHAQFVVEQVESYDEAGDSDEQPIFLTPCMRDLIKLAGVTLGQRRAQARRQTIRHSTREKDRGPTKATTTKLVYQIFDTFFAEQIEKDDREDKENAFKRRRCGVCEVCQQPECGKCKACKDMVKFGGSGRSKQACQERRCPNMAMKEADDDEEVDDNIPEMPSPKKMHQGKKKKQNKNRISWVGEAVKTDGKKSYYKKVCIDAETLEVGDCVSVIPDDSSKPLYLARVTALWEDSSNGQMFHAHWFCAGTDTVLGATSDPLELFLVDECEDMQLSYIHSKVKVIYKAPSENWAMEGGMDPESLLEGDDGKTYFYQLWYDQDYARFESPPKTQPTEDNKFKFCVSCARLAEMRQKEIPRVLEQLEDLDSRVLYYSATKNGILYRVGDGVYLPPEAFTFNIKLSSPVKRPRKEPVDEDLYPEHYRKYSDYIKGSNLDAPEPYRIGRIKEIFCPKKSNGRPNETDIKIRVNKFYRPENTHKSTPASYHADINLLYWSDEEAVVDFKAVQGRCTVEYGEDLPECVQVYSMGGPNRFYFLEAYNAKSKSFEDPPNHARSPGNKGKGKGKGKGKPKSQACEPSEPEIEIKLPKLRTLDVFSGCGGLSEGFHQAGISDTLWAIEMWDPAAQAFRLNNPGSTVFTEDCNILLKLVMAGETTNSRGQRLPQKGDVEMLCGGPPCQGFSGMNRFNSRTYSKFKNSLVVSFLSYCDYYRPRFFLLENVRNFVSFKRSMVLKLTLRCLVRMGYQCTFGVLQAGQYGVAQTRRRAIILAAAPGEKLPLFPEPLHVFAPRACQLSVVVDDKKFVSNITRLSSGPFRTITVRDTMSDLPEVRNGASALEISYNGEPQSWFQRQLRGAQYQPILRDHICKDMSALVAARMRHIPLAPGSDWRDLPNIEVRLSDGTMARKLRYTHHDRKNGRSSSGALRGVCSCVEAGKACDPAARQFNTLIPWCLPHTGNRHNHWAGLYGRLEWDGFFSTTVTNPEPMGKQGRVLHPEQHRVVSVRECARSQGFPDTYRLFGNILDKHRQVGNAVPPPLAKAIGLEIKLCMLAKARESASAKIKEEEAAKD

Inhibition (reported as % activation of signal), active:
Cc1ccc(-c2nnc(-c3ccc(NC(=O)c4cccs4)cc3)o2)cc1 62.6%, CSc1ccc(CNC(=O)c2ccc(NC(=O)C3=CSCCO3)cc2)cc1 62.1%, CN(C(=O)COC(=O)c1cc(-c2ccco2)nc2ccccc12)C1CCS(=O)(=O)C1 (stereo not given) 92.3%, CCOc1cc(CN2CCCC(CO)(Cc3ccc(F)cc3F)C2)ccc1OC (stereo not given) 60.8%, C=C1c2c(Cl)ccc(O)c2C(O)=C2C(=O)[C@]3(O)C(O)=C(C(N)=O)C(=O)[C@@H](N(C)C)[C@@H]3[C@@H](O)C12 (stereo not given in full) 94.6%, Cc1cc2nc(-c3ccco3)c(Cc3cccc(F)c3)n2c(C)c1Br 56.4%, Cc1ccccc1-n1cc(CNC(=O)CC2C(=O)NCCN2C/C=C/c2ccccc2)cn1 (stereo not given) 68.2%, COc1ccc(NC(=O)CCn2ccnc2)c(OC)c1 78.8%, O=C(COC(=O)/C=C/c1cn(-c2ccccc2)nc1-c1cccnc1)Nc1ccc(Cl)cc1Cl 56%, CS(=O)(=O)c1ccc2c(c1)SC1=NC(=O)/C(=C/c3ccco3)C(=N)N12 74.4%, O=C(CCN1C(=O)C2C3C=CC(C3)C2C1=O)Nc1ccccc1F (stereo not given) 75.5%, COc1ccc2[nH]c(=O)c(-c3noc(-c4ccc(F)cc4)n3)cc2c1 95.2%, c1ccc2cc3[nH]c(CN4CCCCC4)nc3cc2c1 83.2%, N#Cc1ccccc1CN1C(=O)S/C(=C/c2cccn2-c2cccc(C(=O)O)c2)C1=O 102%, O=C(CCS(=O)(=O)c1ccc(Br)cc1)NCCc1ccc(Cl)cc1 68.7%, COc1ccc(OCC(=O)NNC(=O)c2ccc(-c3ccccc3)cc2)cc1 59.6%, CC(=O)Nc1ccc(Nc2c3ccccc3nc3ccccc23)cc1 57.2%, O=C1CCCC(O)=C1C=NCCc1ccccc1 60.8%, CCN1C(=O)c2cccc3c(N)ccc1c23 51.2%

Inhibition (reported as % activation of signal), inactive:
COc1ccc(OCC(=O)NNC(=O)C2CCC2)cc1 0.09%, CC(C)C(NC(=O)c1c(F)cccc1F)C(=O)NCc1ccncc1 (stereo not given) 1.21%, CC(=O)c1ccc(NC(=O)CCNS(=O)(=O)c2cc(Br)cnc2N)cc1 2.08%, Cc1ccc2oc(=O)c3cnn(CC(=O)N4CCN(c5ccccn5)CC4)c3c2c1 2.52%, Cc1ccc2nc(SC(C)C(=O)NCc3ccco3)[nH]c2c1 (stereo not given) -2.41%, COc1ccc(NC(=O)COC(=O)c2ccncc2)c(OC)c1 7.14%, CS(=O)(=O)N(CC(=O)N1CCN(c2ccc(F)cc2)CC1)C1CCCCC1 0.1%, CCCc1cc(=O)[nH]c(SCC(=O)Nc2sc3c(c2C#N)CCCC3)n1 -0.63%, COc1ccc(NS(=O)(=O)c2ccc(C)c(C(=O)N(C)Cc3ccc(OC)cc3OC)c2)cc1 -0.59%, CCCc1nc(-c2cc3cc(C)ccc3[nH]c2=O)no1 -2.69%, COC(=O)CC(=O)N1CCN(c2ccc(Cl)c(Cl)c2)CC1 -1.96%, O=C(NC1(C(F)(F)F)NC(=O)N(Cc2cccnc2)C1=O)c1ccccc1Cl (stereo not given) 5.41%, O=C1COc2ccc(NC(=O)N3CCN(c4ccc(F)cc4)CC3)cc2N1 -6.06%, O=C(NCCS(=O)(=O)c1ccc(Br)cc1)c1ccccc1Cl 2.79%, O=C(COC(=O)C1CCCCC1)Nc1ccc([N+](=O)[O-])cc1 -1.74%, Cc1cccc(C)c1NC(=O)C1(C)c2cccc[n+]2CC(=O)N1Cc1cccs1 (stereo not given) -3.99%, CN(Cc1ccccc1)C(=O)COC(=O)c1ccccc1Nc1ccccc1 -16.6%, COc1cccc2cc(C(C)N(CCCN3CCOCC3)C(=O)Nc3ccc(Cl)cc3)oc12 (stereo not given) 0.19%, COc1ccc(C2=NOC3(CC(=O)N(c4ccc(Cl)cc4)C3=O)C2)c(OC)c1 (stereo not given) -6.34%, O=C(COc1cccc2c1CCNC2=O)NC1CCCCC1 0.71%, COc1cc(OC)cc(-c2sc3ccc(OC)cc3c2-c2ccc3cc[nH]c3c2)c1 -17.8%, O=C(NNC1=NCCC1)c1cccc(S(=O)(=O)N2CCCCC2)c1 2.1%, Cc1ccc(NC(=O)OCCNC(=O)c2ccncc2)cc1 0.6%, CCS(=O)(=O)C1=NSC2=NC(=O)/C(=C\c3ccc(OS(=O)(=O)c4ccccc4)cc3)C(=N)N21 -8.29%, CCCN1Cc2cccc(C(=O)NCc3ccccc3)c2C1=O 0.1%, CCCn1c(C)cc(/C=C(\C#N)C(=O)OCC(=O)Nc2cc(OC)c(OC)c(OC)c2)c1C -3.49%, CC(=O)N1CCc2cc(Br)cc(S(=O)(=O)CCC(=O)Nc3c(C)n(C)n(-c4ccccc4)c3=O)c21 0.99%, O=C(c1ccc(Cl)cc1)n1cnc2ccccc21 8.27%, Cn1cccc1Cc1nnc(SCC(=O)NCc2ccc3c(c2)OCO3)n1CCc1ccccc1 6.75%, COc1ccc(S(=O)(=O)N2CCN(C(C)C(=O)Nc3ccc(C(C)C)cc3)CC2)cc1 (stereo not given) 2.17%, CC(C)C[C@H](NC(=O)C1CC(=O)N(c2ccc3c(c2)OCCO3)C1)C(=O)NC1CCCC1 (stereo not given in full) -0.87%, CC(=O)Nc1cccc(C(=O)OCC(=O)Nc2nnc(-c3ccccc3)o2)c1 1.02%, O=C(c1ccccc1Cl)N(Cc1ccccc1F)N1C(=O)CCCC1=O 1.73%, CCN1C(=O)c2cccc3c(S(=O)(=O)Nc4ccccc4O)ccc1c23 -3.81%, CC(C)Oc1ccc(S(=O)(=O)N2CCOCC2)cc1NC(=O)C1CCCC1 4.21%, Cc1[nH]c2ccccc2c1C(=O)COC(=O)c1c(-c2ccccc2)noc1C -10.3%, Cc1ccc(NC(=O)Cn2c(=O)n(CCC(=O)NC3CCN(Cc4ccccc4)CC3)c(=O)c3ccccc32)cc1 1.32%, COc1ccc(C2=NOC(C(=O)NCc3ccco3)C2)cc1OC (stereo not given) 1.36%, Cc1c(C(=O)NCc2ccc(C#N)cc2)sc(=O)n1Cc1ccc(C(=O)N(C)C)cc1 4.99%, FC(F)(F)c1ccc(-c2cccc3c2C2CC3CCN2Cc2ccccc2)cc1 (stereo not given) 5.02%, Cc1cc(NC(=O)CN2C(=O)NC(CC(C)C)C2=O)no1 (stereo not given) 3.08%, COc1ccc(C)cc1NC(=O)CCCN1C(=O)NC(C)(C)C1=O 2.66%, Cc1ccc(/C=C/C(=O)Nc2cc(S(=O)(=O)N3CCCCCC3)ccc2OCC(F)(F)F)o1 -10.7%, COC(=O)/C=C\C(=O)Nc1cccc([N+](=O)[O-])c1 1.93%, CCOc1cc(CNCCN(C)C)c(Cl)cc1OCC(=O)NCCc1ccccc1 2.37%, CSc1ccc(CNC(=O)C2(C)CCCN2C)cc1 (stereo not given) 9.6%, Cc1nnc(N(Cc2ccco2)C(=O)c2ccno2)s1 -1.27%, O=C(NNC(=O)c1cc(-c2ccccc2Cl)nc2ccccc12)c1csc(N2CCOCC2)n1 1.75%, O=C(NC1CCCC1)C(NS(=O)(=O)c1ccc(Br)s1)c1ccccc1 (stereo not given) 3.01%, O=C1CSc2ccc(S(=O)(=O)NCc3ccccc3)cc2N1 -1.62%, O=C(O)CSc1ccc(S(=O)(=O)N2CCCC2)cn1 -4.98%, CCN(CC)c1ccc(NC(=O)c2ccc(Cl)nc2)cc1 -2.12%, CCOC(=O)C1CCCN(C(=O)CSc2nnc3nc(C)cc(C)n23)C1 (stereo not given) 0.98%, CSc1ncccc1C(=O)Nc1ccc(C)cn1 -0.42%, CN(C)/C=C(/C(=O)c1ccc(F)cc1)S(=O)(=O)c1ccc(F)cc1 1.17%, O=C(NCc1ccco1)C1CCCN(S(=O)(=O)c2cnc[nH]2)C1 (stereo not given) -1.66%, O=C(COC(=O)CSc1ccccc1)Nc1ccc(F)cc1F -0.57%, NC(=O)CCC(NS(=O)(=O)c1ccc(Cl)cc1)C(=O)NCc1ccccc1Cl (stereo not given) 4.11%, CC(C)N(C(=O)CSc1nnc(NC2CC2)s1)c1ccccc1 -1.85%, O=C(c1ccc(CS(=O)Cc2ccccc2Cl)o1)N1CCN(c2ccccc2)CC1 (stereo not given) 5.54%, CCCC/C=C/c1cccc2nncn12 5.75%, CCOC(=O)c1c(NC(=O)Cn2nc(C(F)(F)F)cc2C)sc2c1CCC2 -22.3%, COCCNC(=O)CSc1nc(N)c(NC(=O)c2ccco2)c(=O)[nH]1 4.39%, CCOC(=O)c1c(NC(=O)CSc2nccc(=O)[nH]2)sc(C)c1C 0.32%, COc1cccc(NC(=O)CN(C)C(=O)c2cc(C3CC3)nn2-c2ccccc2)c1 -5.25%, Cc1cc([N+](=O)[O-])ccc1NS(=O)(=O)c1ccccc1 3.46%, CCCOc1ccc2c3c(c(=O)oc2c1OCCC)CCC3 5.15%, Cc1cccc(C)c1OCCN1CCOCC1 0.32%, CCCCN1CC(CO)Oc2cccc(F)c2S1(=O)=O (stereo not given) 0.29%, Cc1cc(C(=O)N2CCCC2(C)C(=O)O)c(C)o1 (stereo not given) 8.96%, CC(=O)NCCc1ccc(S(=O)(=O)N(C)C2CCS(=O)(=O)C2)cc1 (stereo not given) 0.81%
